The source of these data is ChEMBL document CHEMBL1157539, “Thousands of chemical starting points for antimalarial lead identification” (Nature, 2010).

Each structure is given as a SMILES string. Over roughly 13,000 compounds, “IFI” has its median near 4; the highest 2% begin near 17. What follows is part of a selection rich in the highest values, with near analogues and random picks from the rest.

The experiment can be described thus: GSK_TCMDC: Inhibition Frequency Index (IFI). The number of non-kinase HTS assays where a compound showed > 50 % inhibition, expressed as a percentage of the number of such assays in which the compound was tested. The experiment is classed as functional.
Turning to `Nc1cc(/C=C/c2ccc([N+](=O)[O-])o2)nc2ccccc12`, the IFI was 16.7%.

In turn, `Nc1c2ccccc2nc2cc([N+](=O)[O-])ccc12` yielded an IFI of 6.92%.

Consider `Nc1cc(/C=C/c2ccc([N+](=O)[O-])s2)nc2ccccc12`, for which the IFI was found to be 19.2%.

`O=C(c1cccc(Br)c1)N1CCN(c2ccc([N+](=O)[O-])c(NC3CC3)c2)CC1`: the IFI was found to be 4.2%.

For `COc1ccc2ncc(F)c(CCN3CC[C@@H](CNCc4nc5c(cc4C)SCC(=O)N5)C3)c2n1`, the IFI turned out to be 5.83%.

`CCOc1ccc2nc3cc(N)ccc3c(N)c2c1` showed an IFI of 2.08%.

`CCOc1ccc2nc3cc([N+](=O)[O-])ccc3c(N)c2c1` came in with an IFI of 6.34%.

In the case of `CCOc1ccc2nc3cc(NC(=O)c4ccco4)ccc3c(N)c2c1`, the IFI worked out at 20.5%.

In turn, `CC(C)(CNCc1cccc(Oc2cccc(C(F)(F)F)c2)c1)c1nc(-c2ccnc(N)n2)c(-c2ccc(Cl)c(O)c2)[nH]1` came in with an IFI of 4.35%.

`Cc1cc(N(C)C)nc(Nc2ccc(NC(=O)c3c(F)cccc3Cl)cc2)n1`: the IFI worked out at 1.89%.

As for `CCNc1cc(C)nc(Nc2ccccc2)n1`, the IFI is 2.94%.

For the compound `CCNc1cc(C)nc(Nc2ccc(NC(=O)c3c(F)cccc3Cl)cc2)n1`, the IFI is 18.2%.

`CCNc1cc(C)nc(Nc2ccc(NS(=O)(=O)c3ccccc3)cc2)n1` had an IFI of 20.4%.

Turning to `CCNc1cc(C)nc(Nc2ccc(NC(=O)c3ccccc3Cl)cc2)n1`, the IFI is 11.3%.

For the compound `Cc1cc(N(C)C)nc(Nc2ccc(NS(=O)(=O)c3ccccc3)cc2)n1`, the IFI worked out at 9.62%.

In turn, `Cc1cc(Nc2ccc(O)cc2)nc2cc(O)ccc12` had an IFI of 3.85%.

For the compound `CCN(CC)/C(=N/C(=N)NCc1cccc(Cl)c1)NCCCCCCN/C(=N\C(=N)NCc1cccc(Cl)c1)N(CC)CC`, the IFI came to 13.8%.

`CN(C)/C(=N/C(=N)NCc1ccc(Cl)c(Cl)c1)NCCCCCCN/C(=N\C(=N)NCc1ccc(Cl)c(Cl)c1)N(C)C`: the IFI is 11.8%.

`CCCCN(CCCC)/C(=N/C(=N)NCc1ccc(Cl)c(Cl)c1)NCCCCCCN/C(=N\C(=N)NCc1ccc(Cl)c(Cl)c1)N(CCCC)CCCC` registered an IFI of 22.9%.

Turning to `N=C(/N=C(/NCCCCCCN/C(=N/C(=N)NCc1ccc(Cl)c(Cl)c1)N1CCCCC1)N1CCCCC1)NCc1ccc(Cl)c(Cl)c1`, the IFI is 18.8%.

On to `N=C(/N=C(/NCCCCCCN/C(=N\C(=N)Nc1ccc(Cl)cc1)N1CCOCC1)N1CCOCC1)Nc1ccc(Cl)cc1`, for which the IFI stood at 6.72%.

Take `N=C(/N=C(/NCCCCCCN/C(=N\C(=N)Nc1ccc(Cl)cc1)N1CCCCC1)N1CCCCC1)Nc1ccc(Cl)cc1`: the IFI was determined as 10.9%.

With `Cc1cccc2nc(-c3cccc(-c4ccc(NC(=O)C5CCCO5)cc4)c3)[nH]c12` (centres undefined), the IFI is 5.31%.

In the case of `Cc1ccc(C(=O)Nc2ccc(F)cc2)cc1-c1nc(NC2CC(C)(C)NC(C)(C)C2)nc2c1ccc(=O)n2-c1c(F)cccc1F`, the IFI was found to be 10.9%.

Consider `CC(C)c1ccc(OCCCON2C(=N)N=C(N)NC2(C)C)cc1`, for which the IFI is 6.34%.

Turning to `CCOC(=O)c1c(-c2ccccc2)nc2c(sc3ccccc32)c1O`, the IFI came to 1.48%.

The compound `c1ccc(CCNc2ccnc(Nc3ccc4[nH]nnc4c3)n2)cc1` registered an IFI of 3.23%.

For `CCN(CC)CCN(Cc1ccc(-c2ccc(C(F)(F)F)cc2)cc1)C(=O)Cn1c(SCc2ccc(F)cc2)cc(=O)c2ccccc21`, the IFI stood at 7.64%.

For `COc1ccc2[nH]ccc(=NN=Cc3ccc(F)cc3)c2c1`, the IFI stood at 2.22%.
